Assay results taken from PubChem BioAssay (NCATS).
Records with an inconclusive call do not appear. A number with no mark means an inactive call. Active and inactive are the calls of the source. Unless noted, calls come from the whole dose curve; as a rule, active = well fitted curve in the direction sought with a large enough effect; inconclusive = small, poorly fitted or top-dose-only effect, or another doubt; inactive = no such curve, though single readings can be large; an effect the other way counts as inactive or inconclusive.

What was measured:
[1] = qHTS Assay for Identifying Gametocytocidal Compounds (AID 743244); note: potency is the fitted concentration of half-maximal effect;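 for max response: % is set by controls: 0 for no effect and ±100 for the full control effect; actives lower the fluorescent signal which means gametocytes are killed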; settings: P. falciparum 3D7 stage III-V gametocytes, alamarBlue, 72 h; max response: hits give low values
Outline: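 3D7 gametocytes, stages III–V, 20,000/well; cpd 72 h, 37 °C/5% CO2; + alamarBlue 24 h; fluor. Ex 525/Em 598.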

[2] = qHTS assay for measurement of the activity of small molecule inhibitors on Zika virus induced Caspase-3 activity in human iPSC derived neural progenitor cells (hNPCs) (AID 1224857); note: nearly all actives have a fitted effect of over 65% in size; note: potency is the fitted concentration of half-maximal effect
Outline: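 Cells were plated at 350 per well and grown 16 to 20 hours. Compound pretreatment lasted one hour, after which ZIKV (2 FFU/cell) was added for 6 hours. Percent inhibition was normalized between uninfected and infected controls.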

[3] = qHTS assay for small molecule agonists of the antioxidant response element (ARE) signaling pathway measured by Nrf2-dependant transcriptional activity (AID 720636; active = well fitted curve in the direction sought with a large enough effect in the repeat runs; an effect the other way counts as inactive or inconclusive;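 note: HepG2 cells with an ARE-driven luciferase reporter; % of control where 0% means no effect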)
Outline: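 Nrf2-dependent transcription is measured in ARE-luc HepG2 cells: compound is applied for 16 hr at 37 C after a 6 hr attachment period, and luciferase activity is quantified by luminescence using ONE-Glo.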

[4] = qHTS assay for small molecule agonists of the antioxidant response element (ARE) signaling pathway measured by Nrf2-dependant transcriptional activity - cell viability counter screen (AID 720653; active = well fitted curve in the direction sought with a large enough effect in the repeat runs; an effect the other way counts as inactive or inconclusive; note: % is set by controls: 0 for no effect and ±100 for the full control effect); settings: ARE-bla HepG2 viability, CellTiter-Glo ATP luminescence, 16 h; hits give low values
Outline: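 ARE-bla HepG2 cells treated with compounds for 16 h at 37C; this counter screen measures viability as intracellular ATP by CellTiter-Glo luminescence after 30 min at room temperature.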

[5] = qHTS assay for cell viability of HEK293 cells (AID 743288); settings: ATP luminescence (CellTiter-Glo), 18 h, hits give low values; note: % is set by controls: 0 for no effect and ±100 for the full control effect; nearly all actives have a fitted effect of over 50% in size
Outline: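 ATP luminescence (CellTiter-Glo) reports metabolically competent cell number after parental HEK293 cells, 2,000/well, were treated with DMSO-dissolved compounds for 18 h at 37 C; reagent incubation 30 min, room temperature.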

**Q.** Which max response [1] does the source give for CC(=O)O[C@]1(C(C)=O)CC[C@H]2[C@@H]3C=C(Cl)C4=CC(=O)CC[C@]4(C)[C@H]3CC[C@@]21C here?
**A.** -7.79%

**Q.** What about the Potency [2] of the same molecule?
**A.** inactive

**Q.** Which outcome [3] does the source give for C#C[C@]1(O)CC[C@H]2[C@@H]3CCC4=Cc5oncc5C[C@]4(C)[C@H]3CC[C@@]21C here?
**A.** inactive

**Q.** And the max response [4]?
**A.** 1.42%

**Q.** What about the max response [1] of the same molecule?
**A.** -4.72%

**Q.** And the max response [5]?
**A.** -10.7%

**Q.** What about the Potency [2] of the same molecule?
**A.** inactive

**Q.** With CCN1/C(=C/C=C/c2sc3ccccc3[n+]2CC)Sc2ccccc21 as the molecule, how does the Potency [1] read?
**A.** 1.58 µM (active)

**Q.** And the Potency [2]?
**A.** 3.16 µM (active)

**Q.** Which outcome [3] does the source give for CCCCCCCCCCCCCC(=O)OC(C)C here?
**A.** inactive

**Q.** And the max response [4]?
**A.** -11.9%

**Q.** What about the max response [1] of the same molecule?
**A.** -3.41%

**Q.** What about the max response [5] of the same molecule?
**A.** -1.19%

**Q.** And the Potency [2]?
**A.** inactive

**Q.** For Cc1ccc(-c2ncc(Cl)cc2-c2ccc(S(C)(=O)=O)cc2)cn1, which max response [1] is on record?
**A.** 12.8%

**Q.** What about the Potency [2] of the same molecule?
**A.** inactive

**Q.** Which max response [1] does the source give for O=C(c1ccc(F)cc1)C1CCN(CCn2c(=S)[nH]c3ccccc3c2=O)CC1 here?
**A.** -2.47%

**Q.** What about the Potency [2] of the same molecule?
**A.** inactive

**Q.** What does the source list for CCOc1cc(OCC)c(C(=O)CCC(=O)O)cc1OCC?
**A.** max response [1]: 11%; Potency [2]: inactive

**Q.** Which outcome [3] does the source give for CCCCCCCCCCCCCCCCO here?
**A.** inactive

**Q.** And the max response [4]?
**A.** -4.14%

**Q.** What about the max response [1] of the same molecule?
**A.** 19.3%

**Q.** What about the max response [5] of the same molecule?
**A.** -3.2%

**Q.** What about the Potency [2] of the same molecule?
**A.** inactive

**Q.** For CCOc1ccccc1OCCN[C@H](C)Cc1ccc(OC)c(S(N)(=O)=O)c1, which max response [1] is on record?
**A.** 5.89%

**Q.** And the Potency [2]?
**A.** inactive

**Q.** With CN1CCN(C2=Nc3ccccc3Sc3ccc(Cl)cc32)CC1 as the molecule, how does the max response [1] read?
**A.** -0.118%

**Q.** What about the Potency [2] of the same molecule?
**A.** inactive

**Q.** For CCOC(=O)c1c(N)sc2c1CCN(Cc1ccccc1)C2, which Potency [1] is on record?
**A.** 11.2 µM (active)

**Q.** What about the Potency [2] of the same molecule?
**A.** inactive

**Q.** What does the source list for CCCCC(CC)CN1CN(CC(CC)CCCC)CC(C)(N)C1 (configuration not stated)?
**A.** max response [1]: 4.3%; Potency [2]: inactive

**Q.** Which max response [1] does the source give for CC(=O)OC[C@H]1O[C@@H](n2ncc(=O)[nH]c2=O)[C@H](OC(C)=O)[C@@H]1OC(C)=O here?
**A.** 13.3%

**Q.** And the Potency [2]?
**A.** inactive

**Q.** Which results are given for O=C(Nc1ccc([N+](=O)[O-])cc1)Nc1ccc([N+](=O)[O-])cc1?
**A.** max response [1]: 3.29%; Potency [2]: inactive

**Q.** With Cc1cn([C@H]2C[C@H](F)[C@@H](CO)O2)c(=O)[nH]c1=O as the molecule, how does the max response [1] read?
**A.** -5.75%

**Q.** What about the Potency [2] of the same molecule?
**A.** inactive

**Q.** What does the source list for O=C(Nc1ccccc1)OCC(CN1CCCCC1)OC(=O)Nc1ccccc1 (configuration not stated)?
**A.** max response [1]: 3.58%; Potency [2]: inactive

**Q.** Which results are given for Nc1nc(N)c(-c2ccccc2)s1?
**A.** max response [1]: -3.45%; Potency [2]: inactive

**Q.** Which max response [1] does the source give for NC(=O)n1c(O)c(C(=O)c2cccs2)c2cc(Cl)ccc21 here?
**A.** -6.13%

**Q.** And the Potency [2]?
**A.** inactive

**Q.** With CCN(CC)CCOC(=O)C(Cc1cccc2ccccc12)CC1CCCO1 (configuration not stated) as the molecule, how does the max response [1] read?
**A.** 7.43%

**Q.** What about the Potency [2] of the same molecule?
**A.** inactive

**Q.** Which results are given for COC(=O)C(c1ccccc1Cl)N1CCc2sccc2C1 (configuration not stated)?
**A.** max response [1]: 14.8%; Potency [2]: inactive

**Q.** Which max response [1] does the source give for CCN(CC)CCOc1ccccc1C(=O)CCc1ccccc1 here?
**A.** -3.28%

**Q.** And the Potency [2]?
**A.** inactive

**Q.** For CN1CCC(OC(c2ccccc2)c2ccccc2)CC1, which max response [1] is on record?
**A.** -7.17%

**Q.** And the Potency [2]?
**A.** inactive

**Q.** Which results are given for Cl/C(=C\n1cncn1)c1ccc(Cl)cc1Cl?
**A.** max response [1]: -6.68%; Potency [2]: inactive

**Q.** Which results are given for O=C(CCN1CCN2CCCC2C1)N1c2ccccc2Sc2ccc(Cl)cc21 (configuration not stated)?
**A.** Potency [1]: 22.4 µM (active); Potency [2]: inactive

**Q.** For COc1ccc2c(c1)c1c3n2CCN(C)C3=NCC1, which max response [1] is on record?
**A.** 18.4%

**Q.** And the Potency [2]?
**A.** inactive

**Q.** With CN(C)CCOC(=O)C(c1ccccc1)C1(O)CCCC1 (configuration not stated) as the molecule, how does the max response [1] read?
**A.** 1.53%

**Q.** What about the Potency [2] of the same molecule?
**A.** inactive

**Q.** For CCOC(=O)[C@@](C)(N)Cc1ccc(O)c(O)c1, which max response [1] is on record?
**A.** 1.03%

**Q.** What about the Potency [2] of the same molecule?
**A.** inactive

**Q.** Which Potency [1] does the source give for O=C1C(CCS(=O)c2ccccc2)C(=O)N(c2ccccc2)N1c1ccccc1 (configuration not stated) here?
**A.** 0.0089 µM (active)

**Q.** What about the Potency [2] of the same molecule?
**A.** inactive

**Q.** Which max response [1] does the source give for O=C(NCCc1c[nH]c2ccccc12)c1cccnc1 here?
**A.** -3.02%

**Q.** And the Potency [2]?
**A.** inactive

**Q.** What does the source list for COc1cc(NS(=O)(=O)c2ccc(N)cc2)ncn1?
**A.** max response [1]: -7.94%; Potency [2]: inactive

**Q.** Which results are given for CN(C)CCOC(c1ccc(Cl)cc1)c1ccccn1 (configuration not stated)?
**A.** max response [1]: 1.88%; Potency [2]: inactive

**Q.** With COc1cc(N)c(Cl)cc1C(=O)NC1CCN(Cc2ccccc2)CC1 as the molecule, how does the max response [1] read?
**A.** -0.971%

**Q.** And the Potency [2]?
**A.** inactive

**Q.** With CC(=O)Nc1ncc([N+](=O)[O-])s1 as the molecule, how does the max response [1] read?
**A.** -10.1%

**Q.** And the Potency [2]?
**A.** inactive

**Q.** What does the source list for Cn1c(=O)c2[nH]c(Br)nc2n(C)c1=O?
**A.** max response [1]: -3.24%; Potency [2]: inactive

**Q.** What does the source list for CCN(CC)CCNC(=O)c1cc(Br)c(N)cc1OC?
**A.** max response [1]: -8.23%; Potency [2]: inactive

**Q.** For OC(C#CCN1CCCC1)(c1ccccc1)c1ccccc1, which max response [1] is on record?
**A.** -3.1%

**Q.** And the Potency [2]?
**A.** inactive

**Q.** Which results are given for CC(=O)NO?
**A.** max response [1]: 6.13%; Potency [2]: inactive

**Q.** Which max response [1] does the source give for COc1ccc(CCN(C)CCCN2CCc3cc(OC)c(OC)cc3CC2=O)cc1OC here?
**A.** -9.4%

**Q.** What about the Potency [2] of the same molecule?
**A.** inactive

**Q.** Which max response [1] does the source give for Oc1ccccc1C=NCc1ccccc1 here?
**A.** 0.984%

**Q.** And the Potency [2]?
**A.** inactive

**Q.** For CC(C)(C)NC[C@H](O)COc1cccc2c1CCCC2=O, which max response [1] is on record?
**A.** -0.406%

**Q.** And the Potency [2]?
**A.** inactive

**Q.** Which max response [1] does the source give for O=S(=O)(O)c1ccc(O)cc1 here?
**A.** 19.1%

**Q.** And the Potency [2]?
**A.** inactive

**Q.** For CCCc1ncc(C[n+]2ccccc2C)c(N)n1, which max response [1] is on record?
**A.** 8.25%

**Q.** What about the Potency [2] of the same molecule?
**A.** inactive

**Q.** With CC(=O)Nc1ccc(S(=O)(=O)Nc2ccc([N+](=O)[O-])cc2)cc1 as the molecule, how does the max response [1] read?
**A.** 3.59%

**Q.** What about the Potency [2] of the same molecule?
**A.** inactive

**Q.** With CC(=O)N[C@@H](CCC(=O)O)C(=O)O as the molecule, how does the max response [1] read?
**A.** -0.648%

**Q.** And the Potency [2]?
**A.** inactive
